Values joined by “and” are separate entries in the source; they are usually repeats but may differ in a detail not shown here. Identical values can stand only once. In all, about 34,000 compounds went through this assay and about 290 (0.85%) showed an effect of 50% or more. Only a selection was taken, and strong results are over-represented in it overall.
Tested on: Plasmodium falciparum
Experiment: Plasmodium falciparum sporozoite viability assay
Assay type: functional, organism-based
Parameters: scale not given: in the data most compounds retested in dose-response had high values

Row | SMILES | Percent Effect | Percent Effect (10 mM as filed; unlikely as a test dose)
1 | Cc1csc(NC(=O)c2cnc(C3CCCN(C)C3)cn2)n1 (stereo not drawn) | – | 50.33% and 85.32% and 71.26%
2 | Cn1cnc2c1CCN(Cc1csc(-c3ccsc3)n1)C2 | – | 58.75% and 42.56% and 36.07%
3 | CC(C)c1cc(NC(=O)c2ccc(NC3CC3)nc2)[nH]n1 | 15.54% | –
4 | CC(C)Nc1nc(O)cc(C2CC(=O)N(Cc3ccccn3)C2)n1.Cl (stereo not drawn) | 10.31% | –
5 | CC1=N[C@@]2(CC[C@@H]3CN(C(=O)NCCc4ccccc4)C[C@@H]32)C(=O)N1 | 2.735% | –
6 | FC1(F)CCN(Cc2ccncc2)CC12CCN(c1cnccn1)C2.O=C(O)C(F)(F)F.O=C(O)C(F)(F)F.O=C(O)C(F)(F)F (stereo not drawn) | 22.83% | –
7 | CCc1ncnc2c1CCN(CCOC)CC2.O=C(O)C(F)(F)F | 8.757% | –
8 | Cc1ccoc1C(=O)NC1CCN(C(=O)Nc2ccccn2)CC1 | 4.048% | –
9 | CC(C)C[C@H](N)COc1cccc(F)c1Oc1cccc(Cl)c1 | 0.9974% | –
10 | Cc1ncsc1C(=O)NCc1ccnc(OCC(F)(F)F)c1 | 6.389% | –
11 | Cc1ccccc1OCCC(=O)N1CCC(c2nncn2C)CC1 | – | 2.17% and -2.919% and 0.9191%
12 | COc1ccc(S(=O)(=O)N2C[C@@H]3CN(C)CCO[C@@H]3C2)cc1 | 1.798% | –
13 | CCC(O)CN1CCN(C(=O)c2sccc2OC)CC1 (stereo not drawn) | 5.511% | –
14 | OC1CCN(c2ccc(CNc3nc4ccccc4s3)cc2F)CC1 | – | 62.02% and 41.95% and 71.05%
15 | Cl.Cn1ncc2c1CCCC2NCc1cccc(F)c1 (stereo not drawn) | -6.761% | –
16 | O=C(COCc1ccccc1Cl)N1CCN(c2ncccn2)CC1 | 3.259% | –
17 | COc1ccc2cc(C3CN(C(=O)C4CCOCC4)CCO3)ccc2c1 (stereo not drawn) | – | 90.24% and 38% and 72.69%
18 | CC(=O)N1CC(c2ccnc(Nc3ccc(C)cn3)n2)C1 | – | 15.77% and 8.208% and 11.03%
19 | COc1ccc(CNCc2c(C)nn(C)c2N2CCOCC2)cc1 | – | -16.18% and -2.312% and -16.24%
20 | CN(C)C(=O)CS(=O)(=O)Cc1cc(Cl)c2c(c1)OCCO2 | 4.247% | –

Row | SMILES | Percent Effect | Percent Effect (10 mM as filed; unlikely as a test dose)
21 | Cc1ccccc1OCCCC(=O)NCC1CN(C)CCO1 (stereo not drawn) | – | 6.067% and -2.638% and -0.6996%
22 | O=C1CN(c2ccc(CNC(=O)NCCO)cc2)CCN1 | 1.887% | –
23 | Cc1nc(NCc2cccc(F)c2)cc(C2CCNCC2)n1.Cl | 0.8951% | –
24 | Cc1cc(C)n(C2CN(CC(=O)N(C)Cc3ccc(C)o3)C2)n1 | -8.906% | –
25 | O=C(c1cccnn1)N1C[C@@H]2CC[C@H](Oc3cccc(F)c3)[C@@H]2C1 | -11.48% | –
26 | CCc1noc(CN(CC)Cc2cc3cc(C)ccc3[nH]c2=O)n1 | -10% | –
27 | CS(=O)(=O)CCSc1nnc(Cc2ccccc2F)o1 | -5.789% | –
28 | O=C(Nc1cccnc1)[C@H]1C[C@H]2OCC[C@H]2N(C(=O)c2ccsc2)C1.O=C(O)C(F)(F)F | -9.732% | –
29 | CCn1cnnc1C1CCN(C(=O)CCCOc2ccccc2)CC1 | – | 42.92% and 40.5% and 58.13%
30 | COc1ccc(CN2C[C@@H]3OCCN(C)[C@@H]3C2)cc1.O=C(O)C(F)(F)F | -4.875% | –
31 | Cl.Cn1ncc2c1CCCC2NCc1cc(Br)cs1 (stereo not drawn) | – | 6.252% and 7.152% and 13.18%
32 | Cc1ccc(CNC2CCCc3c2cnn3Cc2ccccc2)s1.Cl (stereo not drawn) | -20.07% | –
33 | Cc1cccc(-c2noc(CN3CCOCC3C)n2)c1 (stereo not drawn) | 5.079% | –
34 | Cc1ccc(OCCN(C)C(=O)CCCC(N)=O)c(C)c1 | -6.308% | –
35 | NC(=O)CC1CCN(C(=O)NCc2ccc(-c3ccn[nH]3)cc2)CC1 | 2.866% | –
36 | Cc1cn2c(n1)C(CNCC1=Cc3ccccc3OC1)CCC2 (stereo not drawn) | – | 102.3% and 118.3% and 103.2%
37 | Cc1nc(COc2ccc(OC3CCCCNC3=O)cc2)oc1C (stereo not drawn) | – | 96.35% and 88.4%
38 | CN1CCN(C2CCN(CCOc3ccccc3)CC2)C1=O | 2.798% | –
39 | Cl.Cn1cc([C@@H]2CN(S(=O)(=O)c3cccs3)C[C@H]2N)c2ccncc21 | -0.5895% | –
40 | CSc1ccc(OCCN2CCNC(=O)CC2)cc1 | -10.56% | –

Row | SMILES | Percent Effect | Percent Effect (10 mM as filed; unlikely as a test dose)
41 | OC[C@@H]1CCCN1c1ccc(-c2nc(CCc3ccccc3)no2)cn1 | -12.02% | –
42 | CNC(=O)c1cc(C2CCCNC2)n[nH]1.Cl (stereo not drawn) | 11.11% | –
43 | CN(C)c1ncc(-c2cccc(F)c2)c(C2CNCCO2)n1.Cl (stereo not drawn) | 2.337% | –
44 | Cc1cc(C)n(CC2CCCN2CCS(C)(=O)=O)n1 (stereo not drawn) | 6.268% | –
45 | c1cc(-c2noc([C@@H]3Cc4nc[nH]c4CN3)n2)ccn1 | – | -0.1591% and 11.18%
46 | CC(C)c1n[nH]c(C2CN(C(=O)c3cc(C4CC4)on3)CCO2)n1 (stereo not drawn) | -9.758% | –
47 | Cc1cccnc1CNc1cc(N2CCCC2CO)ncn1 (stereo not drawn) | -13.57% | –
48 | COCCC(=O)N1CC[C@@H](N(C)C)[C@@H]1Cc1ccccc1 | -9.112% | –
49 | CCCn1cc(C(=O)N2CCOC(c3nc(-c4cccs4)no3)C2)cn1 (stereo not drawn) | – | 42.39% and 34.52% and 29.79%
50 | CCOc1ccc(CCCC(=O)N2CCC(C(=O)NC)C2)cc1C (stereo not drawn) | -7.967% | –
51 | Cc1n[nH]c(C)c1-c1cnc(CC2CCN(C)C2)cn1 (stereo not drawn) | -7.497% | –
52 | CN1C(=O)CCCC12CCCN(C(=O)c1ccoc1)C2 (stereo not drawn) | 8.123% | –
53 | CC1CCc2nn(CCNC(=O)Cc3ccccc3F)c(=O)cc2C1 (stereo not drawn) | – | -25.04% and -6.135% and -21.75%
54 | CN1CCCC1c1ccc(C(=O)N2CCc3ccccc3C2)s1 (stereo not drawn) | – | 96.19% and 93.66% and 95.32%
55 | O=C(Cc1ccc(F)cc1)N1CCn2c(Cn3cncn3)cnc2C1 | 8.505% | –
56 | COc1cccc(CN2CCCCCC2c2cccc(C)c2)c1O (stereo not drawn) | – | 44.13% and 43.49% and 59.81%
57 | CCc1nnc(CN2CCOC(Cn3cccn3)C2)o1 (stereo not drawn) | 11.86% | –
58 | Cn1cc(C(=O)N2C[C@@H]3CN(S(C)(=O)=O)CCO[C@@H]3C2)cn1 | -2.6% | –
